Screening results (PubChem BioAssay)
GDH-TPI counter: GDH-TPI coupled enzyme inhibition counter-screen; inhibition, % at 4.8 µM; 360,000 tested, 1.2% active; GDH-TPI coupled enzyme counterscreen, NADH absorbance; in the data active = inhibition above about 30%
Mtb FBA inh: Mtb fructose-bisphosphate aldolase inhibition; P9WQA3; purified M. tuberculosis FBA, fluorescence read-out; inhibition, % at 1 µM; 360,000 tested, 2.3% active; in the data active = inhibition above about 27%
Target sequence (P9WQA3 whole entry, looked up): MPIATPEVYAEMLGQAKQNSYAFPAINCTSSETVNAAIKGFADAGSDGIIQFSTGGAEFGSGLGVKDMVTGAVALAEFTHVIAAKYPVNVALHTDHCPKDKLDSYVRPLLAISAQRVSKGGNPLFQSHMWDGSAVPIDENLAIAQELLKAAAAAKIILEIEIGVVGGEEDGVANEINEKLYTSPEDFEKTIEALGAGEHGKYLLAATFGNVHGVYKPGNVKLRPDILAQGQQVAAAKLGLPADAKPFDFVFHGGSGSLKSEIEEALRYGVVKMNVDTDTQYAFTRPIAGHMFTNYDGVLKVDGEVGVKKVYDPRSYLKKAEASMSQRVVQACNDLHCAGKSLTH
Vc quorum ag-1: induces V. cholerae light production without autoinducers. 350,000 tested, 0.16% active. activation, % at 18.7 µM. V. cholerae BH1578 lux reporter, luminescence, 6 h; in the data active = activation mostly above about 9.7%, no sharp cut-off
Rv3671c inh: inhibitors of M. tuberculosis serine protease Rv3671c | P9WHR9 | inhibition, % at 5.96 µM | 320,000 tested, 0.048% active | AID 2606; in the data active = inhibition above about 38%;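 note: extracellular domain of Rv3671c used as enzyme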
RecA intein inh: Mtb RecA intein splicing inhibition; P9WHJ3; cell-free RecA intein splicing, fluorescence; inhibition, % (concentration not given with the values); 290,000 tested, 0.75% active; in the data active = inhibition above about 30%
UGM FP inh: Mtb UDP-galactopyranose mutase inhibition; P9WIQ1; purified UGM, fluorescence polarization probe displacement; inhibition, % at 10 µM; 320,000 tested, 0.06% active; in the data active = inhibition above about 10%, passing the limit was not always enough
Vc quorum ag-2: inducers of V. cholerae quorum light production without autoinducers; shares compounds with Vc quorum ag-1; V. cholerae BH1578 lux reporter, luminescence, 6 h; activation, % at 50 µM; 620 tested, under 10 active; AID 602243; call rule not given here
Of the large screens only hits and unclear results are named; the others gave an inactive call (follow-up assays come after a bar, where shown). Sampled rows, rich in hits. Any-hit rate of the full collection: about 4.1%.

O=C1NC(c2ccc(-c3ccccc3[N+](=O)[O-])o2)C(C(=O)c2ccccc2)C(O)(C(F)(F)F)N1 (configuration not stated)	none
CC1CCN(c2ccccc2NC(=O)c2cc3ccccc3o2)CC1	Vc quorum ag-1 97.2 | Vc quorum ag-2 inactive
CCOC(=O)/C=c1\s/c(=C(\C#N)C(=O)NC)n(-c2ccccc2)c1=O	none
O=C(CC1NC(=O)NC1=O)Nc1ccc(Cl)cc1 (configuration not stated)	none | Vc quorum ag-2 inactive
CCOc1ccc(CNC(=O)Cn2c(=O)c3cccn3c3ccccc32)cc1	Vc quorum ag-1 24.8 | Vc quorum ag-2 inactive
O=C(NCCc1ccccc1Cl)c1ccc2nc3ccccc3c(=O)n2c1	none
Cc1cc(=O)oc2ccc(OCc3ccccc3)cc12	none (no result: Vc quorum ag-1) | Vc quorum ag-2 inactive
CCOc1ccc(CNc2nnnn2C)cc1	Vc quorum ag-1 active | Vc quorum ag-2 inactive
CN(CC(=O)Nc1c(Cl)cccc1Cl)C(=O)c1n[nH]c2ccccc12	none (no result: UGM FP inh) | Vc quorum ag-2 inactive
CC(=O)Nc1ccc(Nc2nc(C)nc3c2oc2ccccc23)cc1	Vc quorum ag-1 16.7 | Vc quorum ag-2 inactive
S=C(c1ccc(N2CCOCC2)cc1)N1CCCCC1	Vc quorum ag-1 19.8 | Vc quorum ag-2 inactive
COc1cc(/C=N/NC(=O)c2ccc(-c3ccccc3)cc2)cc(OC)c1OC	none
O=C(CN1C(=O)/C(=C/c2ccccc2)SC1=S)N1CCN(CCc2ccccn2)CC1	none
COc1ccc(CCNC(=O)C2CCN(S(=O)(=O)c3ccc(SC)cc3)CC2)cc1	none
Cc1cccc(C(=O)N2c3ccccc3C(=O)OC2c2ccc3c(c2)OCO3)c1 (configuration not stated)	Vc quorum ag-1 32.1 | Vc quorum ag-2 inactive
O=C(NCc1ccc(OC(F)(F)F)cc1)c1cccc2c1C(=O)c1ccc(N3CCCC3)cc1S2(=O)=O	none (no result: RecA intein inh)
COc1cccc(-c2cnc(C(O)c3c(C)cccc3C)[nH]2)c1 (configuration not stated)	none (no result: Rv3671c inh, RecA intein inh, UGM FP inh)
CN(Cc1ccccc1)C(=O)c1ccc(NC(=O)Cc2ccc(NC(=O)C3CCCN(C(=O)C4CC4)C3)cc2)cc1 (configuration not stated)	none (no result: Rv3671c inh, RecA intein inh, UGM FP inh)
COC(=O)/C=C1\S/C(=N/NC(=O)c2ccccc2)NC1=O	none
Cc1ccc([C@H]2N[C@]3(CCCN(Cc4ccc(C(F)(F)F)cc4)C3=O)[C@H]3C(=O)N(Cc4ccccc4)C(=O)[C@@H]23)cc1	none (no result: Rv3671c inh, RecA intein inh, UGM FP inh)
CC(C)(C)NC(=O)c1ccc2nccnc2c1	none
O=S(=O)(c1ccc(F)cc1)N1CCN(CC(O)COCC2CCCO2)CC1 (configuration not stated)	none (no result: Rv3671c inh, RecA intein inh, UGM FP inh)
COc1ccc(-c2cn3nc(C)c(C)nc3n2)cc1OC	none (no result: RecA intein inh)
COc1ccc(NC(=O)CN(C)C(=O)c2cccc(S(=O)(=O)N3CCN(C)CC3)c2)cc1	none | Vc quorum ag-2 inactive
O=c1c2ccccc2[nH]c(=S)n1CC1CCCO1 (configuration not stated)	none (no result: UGM FP inh)
Cc1ccc(OCC(=O)NC2CCS(=O)(=O)C2)c([N+](=O)[O-])n1 (configuration not stated)	none | Vc quorum ag-2 inactive
COCC(C)n1c(SCC(=O)NC(=O)NC2CCCC2)nc2ccccc2c1=O (configuration not stated)	none (no result: RecA intein inh)
COc1ccc(Cl)cc1NC(=O)CN1CCc2ccccc2C1	Vc quorum ag-1 106.7 | Vc quorum ag-2 inactive
COc1ccc(-c2c(C)oc3c(CN4CCOCC4)c(O)ccc3c2=O)cc1OC	none
Cc1ccc(C)c(C(=O)CN2C(=O)NC3(CCCCCC3)C2=O)c1	none (no result: Rv3671c inh, RecA intein inh, UGM FP inh) | Vc quorum ag-2 inactive
Cc1ccc(NC(=O)c2ccc(OC(=O)C(C)Oc3ccc(Cl)cc3C)cc2)cc1 (configuration not stated)	none
Cc1cccc(-c2noc(CN(C(=O)C34CC5CC(CC(C5)C3)C4)C(C)C)n2)c1	Vc quorum ag-1 17.9 | Vc quorum ag-2 inactive
COc1ccc(C#Cc2c(-c3ccccc3)n(C)c3ccccc23)cc1	none (no result: RecA intein inh)
CCOC(=O)Cc1c(C)[nH]c(=S)[nH]c1=O	Vc quorum ag-1 16.7 | Vc quorum ag-2 inactive
CC1(NC(=S)NCCO)CCS(=O)(=O)C1 (configuration not stated)	none
COC(=O)c1nnn(-c2nonc2N)c1CSc1nc2ccccc2o1	none (no result: RecA intein inh)
CC[C@]12c3[nH]c4cc(CCC(=O)N(C)C)ccc4c3CCN1C(=O)[C@@H](CC(=O)NC(C)(C)C)C[C@@H]2C(=O)N1CCN(C(=O)c2ccco2)CC1	none (no result: Rv3671c inh, RecA intein inh, UGM FP inh)
O=C(CSc1nnc2ccccn12)c1ccc2c(c1)OCCO2	Vc quorum ag-1 active | Vc quorum ag-2 inactive
CCOC(=O)N1CCC(NC(=O)C2CCN(C(=O)N3CC(C)Oc4ccc(C)cc43)CC2)CC1 (configuration not stated)	Vc quorum ag-1 7.6 | Vc quorum ag-2 inactive
C/C(=N\OCC(=O)OCC(=O)NCc1ccccc1)c1ccc2c(c1)OCO2	none
O=C(c1ccccc1)c1nn(-c2ccccc2)c(=O)cc1-c1ccccc1	none (no result: GDH-TPI counter, Vc quorum ag-1, Rv3671c inh, RecA intein inh, UGM FP inh)
Cc1ccc(CNC(=O)CN2C(=O)NC(C)(c3cccc(Br)c3)C2=O)cc1 (configuration not stated)	none
Nc1nnc(SCC(=O)Nc2ccc3c(c2)OCCO3)s1	none | Vc quorum ag-2 inactive
CCOC(=O)c1cnc(SCC(=O)OCC(=O)NC2CCS(=O)(=O)C2)nc1N (configuration not stated)	Vc quorum ag-1 31.6 | Vc quorum ag-2 inactive
CCOC(=O)Cn1nc(C)n(-c2ccc(C(C)C)cc2)c1=O	none | Vc quorum ag-2 inactive
CCN(CC)S(=O)(=O)c1cccc(C(=O)OCC(=O)C23CC4CC(CC(C4)C2)C3)c1	none | Vc quorum ag-2 inactive
CCn1c(SCC(=O)OC2CCCCC2)nnc1-c1ccncc1	Vc quorum ag-1 16.7 | Vc quorum ag-2 inactive
CC(C#N)On1c(SC(C)C#N)nc2ccccc2c1=O (configuration not stated)	none (no result: RecA intein inh) | Vc quorum ag-2 inactive
CS(=O)(=O)NNC(=O)c1sccc1OCc1ncc(C(F)(F)F)cc1Cl	none | Vc quorum ag-2 inactive
Cc1ncc(S(=O)(=O)c2ccccc2)c(-c2ccc(Cl)cc2Cl)n1	Vc quorum ag-1 16.7 | Vc quorum ag-2 inactive
O=[N+]([O-])c1ccc(O)c(/C=N/Nc2nn[nH]n2)c1	none
CCn1nnnc1SCC(=O)c1ccc2c(c1)OCCO2	Vc quorum ag-1 active | Vc quorum ag-2 inactive
O=S(=O)(c1ccc(Br)cc1)c1cnc2ccccc2n1	none
CCOc1ccc2cc(C#N)c(SCC(=O)N3CCC(C)CC3)nc2c1	none | Vc quorum ag-2 inactive
O=C(Nc1nnc(-c2ccc(Cl)cc2)o1)C1CCCCC1	none
CCc1ccc(NC(=O)C2CCN(S(=O)(=O)c3cccs3)CC2)cc1	none (no result: RecA intein inh)
CC(C)c1ccc(CNc2nnnn2C)cc1	none (no result: Vc quorum ag-1) | Vc quorum ag-2 inactive
COc1ccc(OC)c(NC(=O)Nc2cccc(Cn3cccn3)c2)c1	none | Vc quorum ag-2 inactive
COCCSc1ccccc1C(=O)Nc1nnc(COC)s1	none | Vc quorum ag-2 inactive
CCCOc1cc(C)c(S(=O)(=O)NCCOC)cc1C	none | Vc quorum ag-2 inactive
C[C@@H]([C@@H](O)c1ccccc1)N(C)C(=O)C(N)Cc1ccccc1 (some centres not stated)	none
COc1ccc(CCNC(=O)c2c(N)n(CCN3CCOCC3)c3nc4ccccc4nc23)cc1	none
Cc1ccc(CNC(=O)CNC(=O)[C@@H]2Cc3ccccc3CN2C(=O)OC(C)(C)C)cc1	none
Cc1ccc(S(=O)(=O)N(C)c2nonc2C)cc1	none | Vc quorum ag-2 inactive
C=CCn1c(=O)c(C(=O)NC(C)c2ccccc2)c(O)c2ccccc21 (configuration not stated)	Vc quorum ag-1 450.8 | Vc quorum ag-2 inactive
O=C(O)CN1CCN(Cc2ccc(F)cc2Cl)C1=O	none | Vc quorum ag-2 inactive
Cc1ccc(NC(=O)c2ncn(CC(=O)N3CCN(c4ccccn4)CC3)n2)cc1C	none (no result: Rv3671c inh, RecA intein inh, UGM FP inh)
Cc1ccc(-n2nc3ccc(NC(=O)C(C)C)cc3n2)cc1	none
